# Reference: the supplement of paper PMC10037445
# ± gives the standard deviation of the averaged measurements. The full ranking holds about 2,900 compounds; the median of “NF-kB SEAP reporter activity, fold change vs agonist alone” is about 0.99, and the highest 2% start at about 2.6. The sample holds the highest values, similar compounds and a random draw of the others, so the mix is not that of the screen.
# Assays:
# RAW-Dual [1] = assay: NF-kB SEAP reporter activity, fold change vs agonist alone; cytotoxicity flag (confluency mask): not cytotoxic; higher = enhanced NF-kB activity
# Outline: (§1)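 Library stock was pin-tooled at 50 nL into 384-well plates of RAW-Dual macrophages (50,000 cells/well, DMEM), followed 1 h later by a PRR agonist, and the cells were kept at 37 °C, 5% CO2. Supernatant collected after 20 hours was read for IRF by QuantiLuc luminescence and for NF-κB by QuantiBlue absorbance at 620 nm. Reporter activity is fold change over agonist-alone wells, and a well counted as cytotoxic when its IncuCyte confluency was below 70% of agonist controls in both mask sets.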
# RAW-Dual [2] = assay: NF-kB SEAP reporter activity, fold change vs agonist alone; higher = enhanced NF-kB activity
# Outline: as §1
# RAW-Dual [3] = assay: NF-kB SEAP reporter activity, fold change vs agonist alone; cytotoxicity flag (confluency mask): cytotoxic (confluency <70% of control); higher = enhanced NF-kB activity
# Outline: as §1
# [4] = agonist: ODN 1826 (TLR9) 0.5 ug/mL
# [5] = agonist: Pam2CSK4 (TLR2/6) 0.1 ug/mL
# [6] = agonist: Pam3CSK4 (TLR2/1) 0.1 ug/mL
# [7] = library stock concentration (final ~1000-fold dilution): 10 mM, cytotoxicity flag (confluency mask): not cytotoxic, agonist: Imiquimod (TLR7) […]
# [8] = library stock concentration (final ~1000-fold dilution): 10 mM, cytotoxicity flag (confluency mask): not cytotoxic, agonist: MPLA (TLR4) […]
# [9] = library stock concentration (final ~1000-fold dilution): 10 mM, cytotoxicity flag (confluency mask): cytotoxic (confluency <70% of control), agonist: Imiquimod (TLR7) […]
# [10] = library stock concentration (final ~1000-fold dilution): 10 mM, cytotoxicity flag (confluency mask): cytotoxic (confluency <70% of control), agonist: MPLA (TLR4) […]
smiles,measurement,setting,value
CCN1CCN(Cc2ccc(-c3cc4c(NC(C)c5ccccc5)ncnc4[nH]3)cc2)CC1 (configuration not stated) (library stock concentration (final ~1000-fold dilution): 10 mM),NF-kB SEAP reporter activity,RAW-Dual [1]; agonist: LPS (TLR4) 0.1 ug/mL,0.832
same,NF-kB SEAP reporter activity,RAW-Dual [1]; [4],0.215
same,NF-kB SEAP reporter activity,RAW-Dual [1]; [5],1.02
same,NF-kB SEAP reporter activity,RAW-Dual [1]; [6],1.01
CN1CCC(c2c(O)cc(O)c3c(=O)cc(-c4ccccc4Cl)oc23)C(O)C1.Cl (configuration not stated),NF-kB SEAP reporter activity,RAW-Dual [2]; [7],1.64
same,NF-kB SEAP reporter activity,RAW-Dual [2]; [8],1.49
CN1CCC(c2c(O)cc(O)c3c(=O)cc(-c4ccccc4Cl)oc23)C(O)C1.Cl (configuration not stated) (library stock concentration (final ~1000-fold dilution): 10 mM),NF-kB SEAP reporter activity,RAW-Dual [1]; agonist: LPS (TLR4) 0.1 ug/mL,0.188
same,NF-kB SEAP reporter activity,RAW-Dual [1]; [4],0.968
same,NF-kB SEAP reporter activity,RAW-Dual [1]; [5],0.469
same,NF-kB SEAP reporter activity,RAW-Dual [1]; [6],1.44
CC1(N)CCN(c2cnc(-c3cccc(Cl)c3Cl)c(N)n2)CC1.Cl (library stock concentration (final ~1000-fold dilution): 10 mM),NF-kB SEAP reporter activity,RAW-Dual [1]; agonist: LPS (TLR4) 0.1 ug/mL,1.2
same,NF-kB SEAP reporter activity,RAW-Dual [1]; [4],0.647
same,NF-kB SEAP reporter activity,RAW-Dual [1]; [5],0.778
same,NF-kB SEAP reporter activity,RAW-Dual [1]; [6],0.701
CC1(N)CCN(c2cnc(-c3cccc(Cl)c3Cl)c(N)n2)CC1.Cl,NF-kB SEAP reporter activity,RAW-Dual [2]; [7],1.11
same,NF-kB SEAP reporter activity,RAW-Dual [2]; [8],1.18
Cl.NCCCCC(N)C(=O)O (configuration not stated) (library stock concentration (final ~1000-fold dilution): 10 mM water),NF-kB SEAP reporter activity,RAW-Dual [1]; agonist: LPS (TLR4) 0.1 ug/mL,1.04
same,NF-kB SEAP reporter activity,RAW-Dual [1]; [4],1.11
same,NF-kB SEAP reporter activity,RAW-Dual [1]; [5],1.21
same,NF-kB SEAP reporter activity,RAW-Dual [1]; [6],1.17
Cl.NCCCCC(N)C(=O)O (configuration not stated),NF-kB SEAP reporter activity,"RAW-Dual [2]; library stock concentration (final ~1000-fold dilution): 10 mM water, cytotoxicity flag (confluency mask): not cytotoxic, agonist: Imiquimod (TLR7) […]",0.925
same,NF-kB SEAP reporter activity,"RAW-Dual [2]; library stock concentration (final ~1000-fold dilution): 10 mM water, cytotoxicity flag (confluency mask): not cytotoxic, agonist: MPLA (TLR4) […]",1.06
CCOC(=O)C(CCc1ccccc1)NC(C)C(=O)N1CCCC1C(=O)O.O=C(O)/C=C\C(=O)O (configuration not stated) (library stock concentration (final ~1000-fold dilution): 10 mM),NF-kB SEAP reporter activity,RAW-Dual [1]; agonist: LPS (TLR4) 0.1 ug/mL,1.08
same,NF-kB SEAP reporter activity,RAW-Dual [1]; [4],1.04
same,NF-kB SEAP reporter activity,RAW-Dual [1]; [5],1.03
same,NF-kB SEAP reporter activity,RAW-Dual [1]; [6],1.02
CCOC(=O)C(CCc1ccccc1)NC(C)C(=O)N1CCCC1C(=O)O.O=C(O)/C=C\C(=O)O (configuration not stated),NF-kB SEAP reporter activity,RAW-Dual [2]; [7],0.942
same,NF-kB SEAP reporter activity,RAW-Dual [2]; [8],1.06
CC12CCC(O)CC1=CCC1C2CCC2(C)C(C(O)CC(O)(C(F)(F)F)C(F)(F)F)CCC12 (configuration not stated),NF-kB SEAP reporter activity,RAW-Dual [2]; [7],0.815
same,NF-kB SEAP reporter activity,RAW-Dual [2]; [8],0.786
CC12CCC(O)CC1=CCC1C2CCC2(C)C(C(O)CC(O)(C(F)(F)F)C(F)(F)F)CCC12 (configuration not stated) (library stock concentration (final ~1000-fold dilution): 10 mM),NF-kB SEAP reporter activity,RAW-Dual [1]; agonist: LPS (TLR4) 0.1 ug/mL,0.54
same,NF-kB SEAP reporter activity,RAW-Dual [1]; [4],0.663
same,NF-kB SEAP reporter activity,RAW-Dual [1]; [5],0.739
same,NF-kB SEAP reporter activity,RAW-Dual [1]; [6],0.489
O=C(Nc1ccc2[nH]nc(-c3ccc4[nH]ccc4c3)c2c1)c1c(Cl)cccc1Cl (library stock concentration (final ~1000-fold dilution): 10 mM),NF-kB SEAP reporter activity,RAW-Dual [3]; agonist: LPS (TLR4) 0.1 ug/mL,0.946
same,NF-kB SEAP reporter activity,RAW-Dual [3]; [4],0.844
same,NF-kB SEAP reporter activity,RAW-Dual [3]; [5],0.0858
same,NF-kB SEAP reporter activity,RAW-Dual [3]; [6],0.202
O=C(Nc1ccc2[nH]nc(-c3ccc4[nH]ccc4c3)c2c1)c1c(Cl)cccc1Cl,NF-kB SEAP reporter activity,RAW-Dual [2]; [9],0.55
same,NF-kB SEAP reporter activity,RAW-Dual [2]; [10],0.704
C=CC(=O)N1CCC(Oc2nc(Nc3ccc(N4CCC(N5CCN(C)CC5)CC4)cc3)c(C(N)=O)nc2CC)C1 (configuration not stated) (library stock concentration (final ~1000-fold dilution): 10 mM),NF-kB SEAP reporter activity,RAW-Dual [3]; agonist: LPS (TLR4) 0.1 ug/mL,1.06
same,NF-kB SEAP reporter activity,RAW-Dual [3]; [4],0.194
same,NF-kB SEAP reporter activity,RAW-Dual [3]; [5],0.507
same,NF-kB SEAP reporter activity,RAW-Dual [3]; [6],0.542
C=CC(=O)N1CCC(Oc2nc(Nc3ccc(N4CCC(N5CCN(C)CC5)CC4)cc3)c(C(N)=O)nc2CC)C1 (configuration not stated),NF-kB SEAP reporter activity,RAW-Dual [2]; [9],0.967
same,NF-kB SEAP reporter activity,RAW-Dual [2]; [10],1.62
CC1OC(OC2C(=O)c3c(O)cc(O)cc3OC2c2ccc(O)cc2)C(O)C(O)C1O (configuration not stated),NF-kB SEAP reporter activity,RAW-Dual [2]; [7],1.03 ± 0.025
same,NF-kB SEAP reporter activity,RAW-Dual [2]; [8],1.04 ± 0.041
CC1OC(OC2C(=O)c3c(O)cc(O)cc3OC2c2ccc(O)cc2)C(O)C(O)C1O (configuration not stated) (library stock concentration (final ~1000-fold dilution): 10 mM),NF-kB SEAP reporter activity,RAW-Dual [1]; agonist: LPS (TLR4) 0.1 ug/mL,1.09 ± 0.015
same,NF-kB SEAP reporter activity,RAW-Dual [1]; [4],0.9919 ± 0.0043
same,NF-kB SEAP reporter activity,RAW-Dual [1]; [5],1.06 ± 0.064
same,NF-kB SEAP reporter activity,RAW-Dual [1]; [6],1.39 ± 0.41
